RGS4 inhibitor = blocks human RGS4-accelerated GTP hydrolysis | Transcreener GDP fluorescence polarization, RGS4-accelerated GTP hydrolysis | P49798 | hit rate 0.039% among 390,000 | Potency, µM (highest dose often 114 µM), inactives show at the top dose activity change, negative = inhibition, usual class: inhibitors; further: on the % scale 0 is the no-effect control and ±100 the full control effect; nearly all actives have a fitted effect of over 75% in size
Target sequence (P49798 whole entry, looked up): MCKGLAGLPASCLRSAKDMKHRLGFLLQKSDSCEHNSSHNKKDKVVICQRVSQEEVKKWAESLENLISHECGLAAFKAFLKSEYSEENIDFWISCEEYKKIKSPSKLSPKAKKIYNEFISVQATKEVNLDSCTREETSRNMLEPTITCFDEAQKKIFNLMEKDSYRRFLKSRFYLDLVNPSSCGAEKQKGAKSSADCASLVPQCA
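MLSMR compounds (23 nl, pin-transferred) preincubated 10 min at room temperature with a 500nM (2x) first reagent, then RGS4 at 900nM (2x) plus Transcreener GDP mix added; fluorescence polarization (620/688 nm) read before and after 90 min at 30 °C.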
Tb PGK inh = T. brucei PGK inhibition; hit rate 0.043% among 380,000; PGK/GAPDH coupled, Kinase-Glo luminescence, 60 min; Potency, µM (titrated, usually from 57.5 µM), without a hit: at the top dose activity change, negative = inhibition, actives largely listed as inhibitors; P07378; further: on the % scale 0 is the no-effect control and ±100 the full control effect; nearly all actives have a fitted effect of over 60% in size
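Recombinant glycosomal PGK reaction used 1,3-bisphosphoglycerate generated in-well by GAPDH (100nM final) in 100mM TEA pH 7.6, 5mM MgCl2, 0.01% Tween-20. After 60 minutes at room temperature, ATP was read by Kinase-Glo Plus luminescence end-point.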
USP2a inh = blocks human ubiquitin-specific protease USP2a | O75604 | USP2 core, Ub-CHOP2 coupled fluorogenic reporter, 485/531 | Potency, µM (series often up to 38.3 µM), for inactives: at the highest dose activity change, negative = inhibition, usual class: inhibitors | hit rate 0.01% among 330,000 | AID 463254;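 further: plate controls were DMSO wells for no effect and full inhibition by NEM control for full effect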
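Deubiquitinase activity read as fluorescence (485/531 nm) after Ub-CHOP2 cleavage activates the enterokinase reporter on its substrate; USP2 core 10nM, Ub-CHOP2 and substrate 25nM each, 30min compound preincubation then 60min RT; data normalized to NEM, curves fitted.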
BCR signal inh = chronic active BCR signaling inhibition; ABC-DLBCL IkBa-CBG/CBR reporter, luminescence ratio, 4 h; Potency, µM (doses to about 46.1 µM), for the others: at the top dose activity change, negative = inhibition, most hits filed as inhibitors; hit rate 0.05% among 340,000; active means well fitted inhibition curve with a large enough effect in the signal ratio, with a control signal flat, not every such curve was filed as active; inconclusive means small, poorly fitted or top-dose-only effect, or effect the other way, or a change in a side signal; the % refers to the signal ratio;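 further: plate controls were basal doxycycline-induced cells for no effect and cells given 10 µM MG132 for full effect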
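Concentration-response series (up to 46 uM) were applied to TMD8 dual-reporter cells for 4 h at 37C with doxycycline. Green/red ratio, after filter-overlap correction, defined %Activity; red signal alone was normalised to basal cells and zero luminescence.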
Tb PFK inh-1 = inhibitors of T. brucei phosphofructokinase; O15648; T. brucei PFK, ADP-Glo luminescence; Potency, µM (top dose mostly 57.5 µM), for inactives: at the highest dose activity, negative = inhibition, most hits filed as inhibitors; hit rate 0.17% among 330,000;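 further: 0% = uninhibited 1x PFK enzyme wells and -100% = no-enzyme wells; nearly all actives have a fitted effect of over 60% in size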
Target sequence (O15648 whole entry, looked up): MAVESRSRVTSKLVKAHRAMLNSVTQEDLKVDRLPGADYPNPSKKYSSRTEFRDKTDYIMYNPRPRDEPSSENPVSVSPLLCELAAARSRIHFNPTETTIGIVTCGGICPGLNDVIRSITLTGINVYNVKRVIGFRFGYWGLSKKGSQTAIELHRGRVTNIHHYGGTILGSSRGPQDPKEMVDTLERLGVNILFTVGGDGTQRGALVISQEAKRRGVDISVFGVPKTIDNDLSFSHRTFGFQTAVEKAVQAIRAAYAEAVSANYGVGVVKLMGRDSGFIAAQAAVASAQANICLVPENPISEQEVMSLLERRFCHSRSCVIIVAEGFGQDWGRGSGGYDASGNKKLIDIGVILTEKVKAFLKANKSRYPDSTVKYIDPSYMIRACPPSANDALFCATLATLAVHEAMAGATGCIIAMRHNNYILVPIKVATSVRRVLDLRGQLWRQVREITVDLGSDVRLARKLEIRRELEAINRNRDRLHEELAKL
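Compounds were pin-transferred as a titration series up to 57 uM into substrate buffer (0.5 mM F6P, 0.1 mM ATP, pH 8.0), then 1.25 nM PFK was added and reactions ran 45 min before ADP-Glo detection.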
TbPFK ATP = Tb phosphofructokinase inhibition, orthogonal luminescence. shares compounds with Tb PFK inh-1. hit rate 47% among 1,100. AID 504636. Potency, µM (series often up to 57.5 µM), without a hit: at the highest dose inhibition. Tb PFK enzyme, ATP depletion, Kinase-Glo Plus luminescence; calls by dose curve; further: nearly all actives have a fitted effect of over 60% in size
Tb PFK inh-2 = T. brucei PFK enzyme inhibition, hit validation. shares compounds with Tb PFK inh-1. purified T. brucei PFK, ADP-Glo luminescence, 45 min. Potency, µM (series often up to 57.5 µM), for inactives: at the highest dose activity change, negative = inhibition, hits mostly inhibitors. hit rate 41% among 1,100. AID 504637;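 further: plate controls were full PFK enzyme control for no effect and no enzyme control for full effect; nearly all actives have a fitted effect of over 60% in size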
Active calls of the source: *; [ ] = another dose, or the depositor's remark. An excerpt weighted towards active compounds, which were near 0.25% of everything screened. Unless noted, the call rests on the fitted dose curve; in most records, active means well fitted curve in the direction sought with a large enough effect; inconclusive means small, poorly fitted or top-dose-only effect, or another doubt; inactive means no such curve, though single readings can be large; an effect the other way counts as inactive or inconclusive. Potency means the concentration at half of the fitted maximal effect.

CCOC(=O)c1c(-c2ccc(OC)cc2)csc1/N=C/N(C)C was read as RGS4 inhibitor -23%, Tb PGK inh inactive, USP2a inh 3%, BCR signal inh inconclusive and Tb PFK inh-1 2%.
`O=S(=O)(c1ccc(C(F)(F)F)cc1)N1CCN(c2nc(-c3cccs3)nc3ccccc23)CC1` gave RGS4 inhibitor 2%.
C[N+]1=C(/C=C/Nc2ccccc2Cl)C(C)(C)c2ccccc21 was read as RGS4 inhibitor inconclusive, Tb PGK inh inactive, USP2a inh 6%, BCR signal inh inconclusive and Tb PFK inh-1 0%.
`O=[N+]([O-])c1ccc(NCCNc2ccc([N+](=O)[O-])cc2)cc1` gave RGS4 inhibitor -14% and Tb PGK inh inactive.
For S=C(NCCCN1CCOCC1)N1CCN(c2cccc(Cl)c2)CC1 the results were RGS4 inhibitor -36%, Tb PGK inh 7%, USP2a inh 1%, BCR signal inh inconclusive, Tb PFK inh-1 inconclusive, TbPFK ATP 21µM* and Tb PFK inh-2 27µM*.
`Oc1cc2c(cc1O)[C@@H](c1ccccc1)CNCC2` gave RGS4 inhibitor -3%, Tb PGK inh -4%, USP2a inh 1%, BCR signal inh -2%, Tb PFK inh-1 12µM*, TbPFK ATP 1.9µM* and Tb PFK inh-2 4.8µM*.
Screening COc1ccc(C(=O)COC(=O)/C=C/c2ccccc2)cc1 returned RGS4 inhibitor -9%, Tb PGK inh 12%, USP2a inh -10%, BCR signal inh inconclusive and Tb PFK inh-1 1%.
Clc1ccc(CN2C3=NCCCN3c3ccccc32)cc1Cl was read as RGS4 inhibitor -1%, Tb PGK inh inconclusive, USP2a inh 0%, BCR signal inh inconclusive, Tb PFK inh-1 13µM*, TbPFK ATP 7.6µM* and Tb PFK inh-2 13µM*.
Screening O=[N+]([O-])c1ccc(CNc2cccc(F)c2)s1 returned RGS4 inhibitor -6%, Tb PGK inh -4%, USP2a inh 2%, BCR signal inh 0%, Tb PFK inh-1 13µM*, TbPFK ATP 5.4µM* and Tb PFK inh-2 13µM*.
For CCc1ccc(N2C(=O)NC(=O)/C(=C\C=C\c3ccco3)C2=O)cc1 the results were RGS4 inhibitor inconclusive, Tb PGK inh -14%, USP2a inh -2%, BCR signal inh 8%, Tb PFK inh-1 inconclusive, TbPFK ATP inconclusive and Tb PFK inh-2 inconclusive.
COc1ccc(NC(=O)c2ccc3c(=O)n4nc(Nc5cc(C)ccc5C)sc4nc3c2)cc1 was read as RGS4 inhibitor -10% and Tb PGK inh -11%.
`O=C(NCCc1ccc(F)cc1)C(=O)NCC1CCCN1S(=O)(=O)c1ccccc1` (stereo not drawn) gave RGS4 inhibitor 22%, Tb PGK inh 8%, USP2a inh -1%, BCR signal inh inconclusive and Tb PFK inh-1 -7%.
`O=Cc1cccc(OC(=O)/C=C/c2ccco2)c1` gave RGS4 inhibitor -48%, Tb PGK inh inconclusive, USP2a inh -25%, BCR signal inh inconclusive, Tb PFK inh-1 24µM*, TbPFK ATP 6.7µM* and Tb PFK inh-2 12µM*.
Cc1ccc(-c2c[n+](Cc3cccc(Cl)c3)c3n2CCC3)cc1 was read as RGS4 inhibitor 1%, Tb PGK inh -7%, USP2a inh 1%, BCR signal inh 2%, Tb PFK inh-1 inconclusive, TbPFK ATP inconclusive and Tb PFK inh-2 inconclusive.
For Cc1ccnc(NS(=O)(=O)c2ccc(NC(=O)Cc3ccc(Br)cc3)cc2)n1 the results were RGS4 inhibitor -5%, Tb PGK inh 1%, USP2a inh 1%, BCR signal inh -7%, Tb PFK inh-1 inconclusive, TbPFK ATP 21µM* and Tb PFK inh-2 inconclusive.
For Cc1c(Br)c([N+](=O)[O-])nn1CC(=O)Nc1cccc2nonc12 the results were RGS4 inhibitor 0%, Tb PGK inh -1%, USP2a inh 5%, BCR signal inh 1%, Tb PFK inh-1 7.6µM*, TbPFK ATP 4.8µM* and Tb PFK inh-2 2.7µM*.
Screening O=C(COc1ccccc1F)Nc1ccc(S(=O)(=O)Nc2nccs2)cc1 returned RGS4 inhibitor 11%, Tb PGK inh -1%, USP2a inh 1%, BCR signal inh 5%, Tb PFK inh-1 4.8µM*, TbPFK ATP 2.1µM* and Tb PFK inh-2 6µM*.
Screening O=c1oc2ccccc2c(O)c1[C@H]1c2ccc(O)cc2Oc2c1c(=O)oc1ccccc21 returned RGS4 inhibitor inconclusive, Tb PGK inh -8%, USP2a inh 2%, BCR signal inh inconclusive, Tb PFK inh-1 inconclusive, TbPFK ATP -26% and Tb PFK inh-2 inconclusive.
CC(=O)Nc1cc([As](=O)(O)O)ccc1O was read as RGS4 inhibitor 11%, Tb PGK inh -8%, USP2a inh 5%, BCR signal inh 3%, Tb PFK inh-1 inconclusive, TbPFK ATP inconclusive and Tb PFK inh-2 inconclusive.
C/C(=N\NC(=O)C(C)Nc1cccc(Cl)c1)c1ccc([N+](=O)[O-])cc1 (stereo not drawn) was read as RGS4 inhibitor -29%, Tb PGK inh -9%, USP2a inh 3%, BCR signal inh -2%, Tb PFK inh-1 inconclusive, TbPFK ATP inconclusive and Tb PFK inh-2 inconclusive.
`CCCCN(CCCC)S(=O)(=O)c1ccc(NC(=O)c2ccc([N+](=O)[O-])cc2Cl)cc1` gave RGS4 inhibitor -17%, Tb PGK inh -4%, USP2a inh 4%, BCR signal inh 16% and Tb PFK inh-1 0%.
Screening Cc1ccc2c(c1)sc(C)[n+]2CCCS(=O)(=O)[O-] returned RGS4 inhibitor inconclusive, Tb PGK inh -1%, USP2a inh 0%, BCR signal inh inconclusive, Tb PFK inh-1 inconclusive, TbPFK ATP -16% and Tb PFK inh-2 1%.
O=C(Cc1ccc(Cl)c(Cl)c1)Nc1ccc(S(=O)(=O)Nc2ncccn2)cc1 was read as RGS4 inhibitor 12%, Tb PGK inh -9%, USP2a inh 0%, BCR signal inh 0%, Tb PFK inh-1 2.4µM*, TbPFK ATP 0.85µM* and Tb PFK inh-2 1.9µM*.
`CC(NC(=O)CCC(=O)Nc1ccccc1O)c1ccccc1` (stereo not drawn) gave RGS4 inhibitor 3% and Tb PGK inh 1%.
